The text below walks through data of the supplement of paper PMC10646978.

This assay relates to RAW-Dual (murine macrophage reporter line). The assay is described as follows: viability score (confluency relative to resting cells, overnight) (fraction); higher = more viable, active = viable (0.7 or more). The note with it: modulator concentration 10 µM. The gist of the method:
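Two confluency masks, generated with IncuCyte software over all imaged wells, were applied to IncuCyte images of RAW-Dual macrophages. The cells, in 384-well plates, had been exposed overnight to 10 μM final compound. The viability score is confluency as a fraction of resting cells, and a compound met the cutoff only with both masks above 70% of resting cells.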
Turning to `Cc1cc(C(=O)N2CCC(Oc3cccc4cccnc34)CC2)n(C)n1`, the viability score was 0.536 (inactive).

With `COc1cc2ccc(=O)oc2cc1O`, the viability score was 1 (active).

`COc1ccc(C(=O)Nc2cc(C)nc3c(C)cc(C)cc23)cc1OC`: the viability score was 0.589 (inactive).

`O=c1n(CCNS(=O)(=O)Cc2ccccc2)nc(C2CC2)n1-c1ccccc1`: the viability score is 1.01 (active).

With `O=[N+]([O-])c1ccc(OCC(O)CN2CCN(c3ccccc3)CC2)cc1` (stereo not drawn), the viability score was 1.01 (active).

Turning to `CCc1ccccc1Nc1nc(-c2sc(NC(C)=O)nc2C)cs1`, the viability score was 0.536 (inactive).

Take `COc1cc2c(cc1Cc1cccc(Cl)c1F)c(=O)c(C(=O)O)cn2[C@H](CO)C(C)C`: the viability score was 0.936 (active).

For `NC(=O)c1ncn(C2OC(CO)C(O)C2O)c1O` (stereo not drawn), the viability score is 1.01 (active).

As for `CCOC(=O)C1=C(C)NC(C)=C(C(=O)OC)C1c1ccc(C)cc1` (stereo not drawn), the viability score is 0.935 (active).

Turning to `CN1CCN(C2=C(Cl)C(=O)N(c3ccc(Cl)c(Cl)c3)C2=O)CC1`, the viability score is 1.01 (active).

As for `CCC1(C)CC(CCN)(c2ccc(C)cc2)CCO1` (stereo not drawn), the viability score is 0.962 (active).

Take `Cc1ccc(NC(Nc2ccc(C)cc2)=C(C(Cl)=C(Cl)Cl)[N+](=O)[O-])cc1`: the viability score is 0.998 (active).

Take `O=C(Nc1cc2c(cc1Cl)OCCO2)c1cc(Cl)ccc1O`: the viability score is 1.01 (active).

For `Cl.O=C1Cc2cc(CCN3CCN(c4nsc5ccccc45)CC3)c(Cl)cc2N1`, the viability score is 0.983 (active).

Take `O=S(=O)(c1ccc(F)cc1)N1CCC(c2nc3ccccc3[nH]2)CC1`: the viability score is 0.964 (active).

On to `COc1ccc(C=NNc2nc(-c3ccccc3)cc(-c3ccc(Br)cc3)n2)c(OC)c1`, for which the viability score is 1.03 (active).

As to `CCc1nc(N)nc(N)c1-c1ccc(Cl)cc1`, the viability score was 0.964 (active).

As to `Cc1c(F)cc(C(=O)NC2CC2)cc1-c1ccc(C(=O)NCC(C)(C)C)cn1`, the viability score was 1 (active).

As for `COC(=O)C1=C(C)NC(C)=C(C(=O)OC)C1c1ccccc1[N+](=O)[O-]`, the viability score is 0.907 (active).

In the case of `O=c1[nH]c(=O)n([C@H]2C[C@H](O)[C@@H](CO)O2)cc1I`, the viability score is 0.998 (active).

On to `O=[N+]([O-])c1ccc(C=Nc2sc3c(c2-c2nc4ccccc4s2)CCCC3)cc1`, for which the viability score was 1 (active).

Turning to `COc1cc2nc(N3CCN(C(=O)C4COc5ccccc5O4)CC3)nc(N)c2cc1OC.CS(=O)(=O)O` (stereo not drawn), the viability score is 0.914 (active).

For `O=C(c1ccc(Cl)cc1)c1ccc(N2CCCCC2)c([N+](=O)[O-])c1`, the viability score is 0.998 (active).
